Test results taken from publication PMC5540273 (PLoS ONE, 2017).

Key:
Settings in all cases: concentration: 1 μM, replicates: in singlicate; n = 1
[1] = tested on: T1, JNK2
T1 construct: gene MAPK9

[2] = tested on: T2, JNK3
T2 construct: gene MAPK10

[3] = tested on: KIT-autoinhibited
[4] = tested on: KIT
[5] = tested on: LATS1
[6] = tested on: LATS2
[7] = tested on: LCK
[8] = tested on: LIMK1
[9] = tested on: LIMK2
[10] = tested on: T3, LKB1
T3 construct: gene STK11
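Also: KINOMEscan kinase panel screen.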

SMILES	%Inh [1]	%Inh [2]	%Inh [3]	%Inh [4]	%Inh [5]	%Inh [6]	%Inh [7]	%Inh [8]	%Inh [9]	%Inh [10]
CCn1c(-c2nonc2N)nc2ccccc21 [SB-693162/GW549034]	57%	62%	26%	0%	0%	82%	12%	0%	0%	0%
O=C(Nc1n[nH]c2nc(-c3ccccc3)c(Br)cc12)C1CC1 [SB-708998]	0%	0%	9%	31%	0%	0%	23%	19%	12%	0%
Cc1nn2c(=O)cc(N3CCOCC3)nc2n1Cc1cccc(Cl)c1Cl [GSK2342769]	15%	5%	0%	10%	0%	0%	5%	0%	0%	0%
COc1cc2ncn(-c3cc(OCc4ccc(S(C)(=O)=O)cc4)c(C(N)=O)s3)c2cc1OC [GW869979]	18%	18%	21%	0%	0%	39%	12%	11%	16%	25%
Cc1ccccc1COc1cc(-n2cnc3cc(Cl)ccc32)sc1C(N)=O [GW813349]	0%	0%	0%	0%	0%	61%	0%	0%	13%	0%
Nc1n[nH]c2nnc(-c3ccccc3)c(-c3ccccc3)c12 [GW554060]	23%	15%	0%	18%	0%	4%	14%	6%	11%	0%
Nc1nccc2scc(-c3ccc4c(c3)CCN4C(=O)Cc3ccccc3)c12 [GSK2576924]	10%	0%	5%	74%	0%	0%	11%	3%	14%	9%
CCS(=O)(=O)c1ccc(OC)c(Nc2ncc(-c3ccc(F)cc3)o2)c1.Cl [GW591947]	21%	0%	0%	17%	0%	0%	13%	0%	0%	0%
CCc1nc(-c2cccc(C)c2)c(-c2ccncc2)s1	76%	90.3%	0%	42%	4%	0%	24%	0%	0%	35%
CCS(=O)c1ccc(-c2coc3ccc(-c4nnc(C)o4)cc23)cc1 (stereo not drawn)	24%	18%	0%	5%	18%	0%	5%	0%	0%	29%
Cc1cc(Nc2nc(-c3cccc(C)n3)nc3ccccc23)ccn1 [GW872411]	14%	0%	2%	0%	0%	0%	0%	0%	0%	0%
COc1cc2ncn(-c3cc(OCc4ccncc4)c(C(N)=O)s3)c2cc1OC [GSK336313]	12%	1%	0%	18%	0%	8%	30%	2%	18%	0%
CCC(=O)c1c(-c2ccccc2)c2cc(Cl)ccc2c(=O)n1Cc1cc(C(=O)NC2CC2)n(C)n1	100%	99.8%	0%	58%	19%	1%	0%	0%	0%	9%
CCC(=O)c1c(-c2ccccc2)c2cc(Cl)ccc2c(=O)n1Cc1cc(S(C)(=O)=O)n(CC(F)F)n1	99.4%	99.4%	0%	5%	0%	0%	0%	0%	0%	0%
COc1cccc(C2=C(N(C)c3ccccc3)C(=O)NC2=O)c1 [SB-334865]	14%	0%	0%	0%	3%	0%	16%	0%	0%	0%
COc1ccc(CNC(=O)NC2CCN(c3ccnc(Nc4ccc(F)cc4)n3)C2)cc1 (stereo not drawn) [GSK1379706]	9%	13%	3%	39%	22%	27%	16%	0%	29%	13%
COc1cc2nccc(Nc3cccc(Oc4ccccc4)c3)c2cc1OC.Cl [GW284543]	31%	0%	0%	15%	10%	0%	51%	0%	0%	0%
COc1ccc(-c2cc3c(C)nc(N)nc3n([C@H]3CC[C@H](O)CC3)c2=O)cn1	0%	0%	0%	0%	0%	7%	0%	0%	0%	0%
